# Measured values from publication PMC7862700, “An all-to-all approach to the identification of sequence-specific readers for epigenetic DNA modifications on cytosine”.
# How the values were obtained:
# Test in all cases: DAPPL (digital affinity profiling via proximity ligation, sequencing); 10 mM Tris-HCl pH 7.5, 50 mM NaCl, 1 mM DTT, 4% glycerol, room temperature, 30 min; GST-TFs on glutathione beads, 16-mer random dsDNA library, 0.1% formaldehyde crosslink after washing; high values mean tight binding
# FEV = target: T1, FEV (Homo sapiens, UniProt Q99581 1-238); conditions: protein: recombinant; tags: N-terminal GST; dsDNA, one strand shown
# T1 sequence: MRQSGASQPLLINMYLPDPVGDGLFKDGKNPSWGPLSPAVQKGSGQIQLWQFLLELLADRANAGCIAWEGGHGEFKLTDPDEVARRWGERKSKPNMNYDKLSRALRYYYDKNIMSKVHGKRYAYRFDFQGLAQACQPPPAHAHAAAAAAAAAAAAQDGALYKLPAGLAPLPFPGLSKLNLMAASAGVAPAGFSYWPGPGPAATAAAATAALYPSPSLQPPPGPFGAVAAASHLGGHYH
# How it was run: (§1)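 Sequencing on an Illumina NextSeq500 followed washing, crosslinking with 0.1% formaldehyde, proximity ligation (BsaI/T4 ligase, 1 h, 37 °C) and PCR amplification of pools that had been incubated for 30 min at room temperature with 200 nmole of a random double-stranded 16-mer DNA library in Tris/NaCl/DTT/glycerol buffer. Each pool held DNA-barcoded human transcription factors, expressed in yeast as GST fusions and captured on glutathione beads, plus a tag-only sample. Binding signal is a hexamer's read frequency for a factor divided by its frequency in the tag-only sample.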
# ETV5 = ETV5 (Homo sapiens, UniProt P41161 1-510); conditions: protein: recombinant; tags: N-terminal GST; dsDNA, one strand shown
# How it was run: as §1
# HSF1 = HSF1 (Homo sapiens, UniProt Q00613 1-529); conditions: protein: recombinant; tags: N-terminal GST; chain copies: 3; dsDNA, one strand shown
# How it was run: as §1
# SPIC = target: T2, SPIC (Homo sapiens, UniProt Q8N5J4 1-248); conditions: protein: recombinant; tags: N-terminal GST; dsDNA, one strand shown
# T2 sequence: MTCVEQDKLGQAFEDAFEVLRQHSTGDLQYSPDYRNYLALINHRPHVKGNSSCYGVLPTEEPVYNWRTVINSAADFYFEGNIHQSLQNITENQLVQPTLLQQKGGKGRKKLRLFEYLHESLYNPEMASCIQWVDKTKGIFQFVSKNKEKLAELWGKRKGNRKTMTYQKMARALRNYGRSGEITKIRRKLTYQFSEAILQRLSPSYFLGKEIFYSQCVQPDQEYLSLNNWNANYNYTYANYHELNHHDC
# How it was run: as §1
# ELF4 = ELF4 (Homo sapiens, UniProt Q99607 1-663); conditions: protein: recombinant; tags: N-terminal GST; dsDNA, one strand shown
# How it was run: as §1
# ELK4 = target: T3, ELK4 (Homo sapiens, UniProt P28324-2 1-405); conditions: protein: recombinant; tags: N-terminal GST; dsDNA, one strand shown
# T3 sequence: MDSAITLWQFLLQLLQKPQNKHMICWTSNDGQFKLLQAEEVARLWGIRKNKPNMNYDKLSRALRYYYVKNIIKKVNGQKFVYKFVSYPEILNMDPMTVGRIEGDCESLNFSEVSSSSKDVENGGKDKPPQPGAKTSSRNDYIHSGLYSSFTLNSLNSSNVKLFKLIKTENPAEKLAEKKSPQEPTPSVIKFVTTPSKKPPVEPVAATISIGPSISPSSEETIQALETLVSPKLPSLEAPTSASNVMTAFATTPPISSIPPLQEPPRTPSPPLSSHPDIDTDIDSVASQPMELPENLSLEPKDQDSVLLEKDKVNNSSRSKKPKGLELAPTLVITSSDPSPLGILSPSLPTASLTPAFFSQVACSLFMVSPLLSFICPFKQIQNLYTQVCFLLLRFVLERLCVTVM
# How it was run: as §1
# ETV2 = target: T4, ETV2 (Homo sapiens, UniProt O00321 1-342); conditions: protein: recombinant; tags: N-terminal GST; dsDNA, one strand shown
# T4 sequence: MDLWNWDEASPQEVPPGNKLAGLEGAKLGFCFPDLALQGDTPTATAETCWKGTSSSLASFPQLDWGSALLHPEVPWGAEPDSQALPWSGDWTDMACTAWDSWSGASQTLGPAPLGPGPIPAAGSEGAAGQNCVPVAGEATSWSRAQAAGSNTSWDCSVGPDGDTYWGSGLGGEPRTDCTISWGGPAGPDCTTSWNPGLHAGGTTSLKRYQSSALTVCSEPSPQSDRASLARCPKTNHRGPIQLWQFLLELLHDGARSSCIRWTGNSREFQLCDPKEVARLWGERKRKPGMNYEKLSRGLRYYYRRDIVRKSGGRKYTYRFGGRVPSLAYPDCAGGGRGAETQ
# How it was run: as §1
# ELF3 = target: T5, ELF3 (Homo sapiens, UniProt P78545 1-371); conditions: protein: recombinant; tags: N-terminal GST; dsDNA, one strand shown
# T5 sequence: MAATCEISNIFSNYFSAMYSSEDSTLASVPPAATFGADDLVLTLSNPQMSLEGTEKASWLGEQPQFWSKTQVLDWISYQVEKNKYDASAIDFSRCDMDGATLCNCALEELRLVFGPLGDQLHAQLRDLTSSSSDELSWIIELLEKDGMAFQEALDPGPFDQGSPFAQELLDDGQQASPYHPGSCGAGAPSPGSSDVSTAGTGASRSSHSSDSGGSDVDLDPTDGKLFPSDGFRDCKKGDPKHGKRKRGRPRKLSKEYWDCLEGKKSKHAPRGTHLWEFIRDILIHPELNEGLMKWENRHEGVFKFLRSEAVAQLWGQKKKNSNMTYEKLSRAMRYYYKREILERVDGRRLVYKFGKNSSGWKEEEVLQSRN
# How it was run: as §1
# CRX = CRX (Homo sapiens, UniProt O43186 1-299); conditions: protein: recombinant; tags: N-terminal GST; dsDNA, one strand shown
# How it was run: as §1
# ETV1 = ETV1 (Homo sapiens, UniProt P50549 1-477); conditions: protein: recombinant; tags: N-terminal GST; dsDNA, one strand shown
# How it was run: as §1
# Chain of CRX (O43186 whole entry): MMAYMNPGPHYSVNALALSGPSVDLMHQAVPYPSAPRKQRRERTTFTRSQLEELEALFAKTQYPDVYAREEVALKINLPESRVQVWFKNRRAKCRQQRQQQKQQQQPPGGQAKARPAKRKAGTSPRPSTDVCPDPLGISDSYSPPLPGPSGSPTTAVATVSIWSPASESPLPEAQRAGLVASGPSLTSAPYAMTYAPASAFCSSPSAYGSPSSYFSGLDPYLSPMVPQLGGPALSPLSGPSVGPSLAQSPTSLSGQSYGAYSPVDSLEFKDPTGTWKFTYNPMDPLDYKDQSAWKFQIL
# Chain of ETV1 (P50549 whole entry): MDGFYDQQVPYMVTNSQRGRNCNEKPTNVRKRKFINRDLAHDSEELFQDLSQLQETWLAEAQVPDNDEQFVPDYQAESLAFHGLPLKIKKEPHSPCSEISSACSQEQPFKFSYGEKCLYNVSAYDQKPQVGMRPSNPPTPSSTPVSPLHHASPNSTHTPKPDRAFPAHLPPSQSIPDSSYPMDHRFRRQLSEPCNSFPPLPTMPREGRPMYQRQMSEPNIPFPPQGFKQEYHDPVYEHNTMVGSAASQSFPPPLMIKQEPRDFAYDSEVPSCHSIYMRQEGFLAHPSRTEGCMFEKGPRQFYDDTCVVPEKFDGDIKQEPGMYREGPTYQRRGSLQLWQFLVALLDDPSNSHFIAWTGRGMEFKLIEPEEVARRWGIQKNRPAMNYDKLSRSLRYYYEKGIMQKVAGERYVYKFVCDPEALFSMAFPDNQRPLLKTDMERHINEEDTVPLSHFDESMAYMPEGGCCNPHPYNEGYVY
# Chain of ETV5 (P41161 whole entry): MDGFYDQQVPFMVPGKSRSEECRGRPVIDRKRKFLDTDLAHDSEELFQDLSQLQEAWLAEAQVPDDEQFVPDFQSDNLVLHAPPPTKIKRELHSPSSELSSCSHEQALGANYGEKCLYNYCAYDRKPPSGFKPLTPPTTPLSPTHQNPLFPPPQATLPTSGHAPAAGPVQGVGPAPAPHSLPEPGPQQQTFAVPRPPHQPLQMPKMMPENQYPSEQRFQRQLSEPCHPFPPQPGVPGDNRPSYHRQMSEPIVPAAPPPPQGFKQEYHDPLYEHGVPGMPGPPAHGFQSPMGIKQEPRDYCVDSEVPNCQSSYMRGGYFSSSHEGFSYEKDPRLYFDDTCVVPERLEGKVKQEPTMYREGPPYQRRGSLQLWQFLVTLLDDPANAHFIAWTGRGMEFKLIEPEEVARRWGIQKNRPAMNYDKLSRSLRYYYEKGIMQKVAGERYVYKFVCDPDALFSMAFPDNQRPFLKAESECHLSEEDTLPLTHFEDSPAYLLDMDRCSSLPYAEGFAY
# Chain of HSF1 (Q00613 whole entry): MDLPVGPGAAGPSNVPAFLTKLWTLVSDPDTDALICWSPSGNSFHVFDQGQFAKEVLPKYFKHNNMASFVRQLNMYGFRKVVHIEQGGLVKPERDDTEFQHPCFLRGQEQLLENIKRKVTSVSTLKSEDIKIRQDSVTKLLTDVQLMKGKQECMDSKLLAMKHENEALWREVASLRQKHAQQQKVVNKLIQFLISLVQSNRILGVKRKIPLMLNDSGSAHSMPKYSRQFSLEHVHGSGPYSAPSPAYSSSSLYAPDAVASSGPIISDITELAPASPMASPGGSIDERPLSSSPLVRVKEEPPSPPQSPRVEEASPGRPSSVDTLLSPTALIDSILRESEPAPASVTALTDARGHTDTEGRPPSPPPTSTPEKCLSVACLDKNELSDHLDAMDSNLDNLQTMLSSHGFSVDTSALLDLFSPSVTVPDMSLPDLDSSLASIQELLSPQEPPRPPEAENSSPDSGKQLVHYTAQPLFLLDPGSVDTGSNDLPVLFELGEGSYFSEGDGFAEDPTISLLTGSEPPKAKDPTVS
# Chain of ELF4 (Q99607 whole entry): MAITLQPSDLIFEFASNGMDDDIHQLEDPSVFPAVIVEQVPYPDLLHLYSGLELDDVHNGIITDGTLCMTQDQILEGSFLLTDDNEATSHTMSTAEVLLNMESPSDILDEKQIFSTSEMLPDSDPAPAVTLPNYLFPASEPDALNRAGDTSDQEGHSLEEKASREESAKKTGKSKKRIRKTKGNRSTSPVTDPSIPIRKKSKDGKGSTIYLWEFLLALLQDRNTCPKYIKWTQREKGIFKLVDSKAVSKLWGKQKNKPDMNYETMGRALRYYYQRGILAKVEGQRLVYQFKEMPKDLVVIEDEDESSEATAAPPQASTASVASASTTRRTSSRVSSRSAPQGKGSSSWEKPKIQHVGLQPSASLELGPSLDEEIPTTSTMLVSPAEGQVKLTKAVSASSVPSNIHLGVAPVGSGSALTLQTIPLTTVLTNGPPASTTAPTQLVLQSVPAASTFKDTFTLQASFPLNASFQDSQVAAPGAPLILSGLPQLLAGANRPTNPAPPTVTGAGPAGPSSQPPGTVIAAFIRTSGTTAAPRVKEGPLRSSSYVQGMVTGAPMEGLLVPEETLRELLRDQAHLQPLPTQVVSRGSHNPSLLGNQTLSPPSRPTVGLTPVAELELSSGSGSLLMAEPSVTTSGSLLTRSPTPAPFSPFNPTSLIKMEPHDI
Sequence,binding signal (FEV),binding signal (ETV5),binding signal (HSF1),binding signal (SPIC),binding signal (ELF4),binding signal (ELK4),binding signal (ETV2),binding signal (ELF3),binding signal (CRX),binding signal (ETV1)
GCTCTA,"1.15 fold enrichment (6-mer frequency, TF over GST control)","1.21 fold enrichment (6-mer frequency, TF over GST control)","1.34 fold enrichment (6-mer frequency, TF over GST control)","1.26 fold enrichment (6-mer frequency, TF over GST control)","1.21 fold enrichment (6-mer frequency, TF over GST control)","1.07 fold enrichment (6-mer frequency, TF over GST control)","1.19 fold enrichment (6-mer frequency, TF over GST control)","1.28 fold enrichment (6-mer frequency, TF over GST control)","1.36 fold enrichment (6-mer frequency, TF over GST control)","1.11 fold enrichment (6-mer frequency, TF over GST control)"
TTATGT,"1.15 fold enrichment (6-mer frequency, TF over GST control)","1.38 fold enrichment (6-mer frequency, TF over GST control)","1.63 fold enrichment (6-mer frequency, TF over GST control)","1.17 fold enrichment (6-mer frequency, TF over GST control)","1.38 fold enrichment (6-mer frequency, TF over GST control)","1.38 fold enrichment (6-mer frequency, TF over GST control)","1.13 fold enrichment (6-mer frequency, TF over GST control)","1.41 fold enrichment (6-mer frequency, TF over GST control)","2.24 fold enrichment (6-mer frequency, TF over GST control)","1.29 fold enrichment (6-mer frequency, TF over GST control)"
TTCCTG,"2.13 fold enrichment (6-mer frequency, TF over GST control)","2.57 fold enrichment (6-mer frequency, TF over GST control)","1.63 fold enrichment (6-mer frequency, TF over GST control)","2.31 fold enrichment (6-mer frequency, TF over GST control)","2.05 fold enrichment (6-mer frequency, TF over GST control)","1.78 fold enrichment (6-mer frequency, TF over GST control)","2.46 fold enrichment (6-mer frequency, TF over GST control)","2.23 fold enrichment (6-mer frequency, TF over GST control)","1.12 fold enrichment (6-mer frequency, TF over GST control)","2.22 fold enrichment (6-mer frequency, TF over GST control)"
GTCTCC,"1.53 fold enrichment (6-mer frequency, TF over GST control)","1.46 fold enrichment (6-mer frequency, TF over GST control)","1.15 fold enrichment (6-mer frequency, TF over GST control)","1.32 fold enrichment (6-mer frequency, TF over GST control)","1.43 fold enrichment (6-mer frequency, TF over GST control)","1.46 fold enrichment (6-mer frequency, TF over GST control)","1.38 fold enrichment (6-mer frequency, TF over GST control)","1.46 fold enrichment (6-mer frequency, TF over GST control)","1.04 fold enrichment (6-mer frequency, TF over GST control)","1.37 fold enrichment (6-mer frequency, TF over GST control)"
ATAAAA,"1.15 fold enrichment (6-mer frequency, TF over GST control)","1.12 fold enrichment (6-mer frequency, TF over GST control)","1.31 fold enrichment (6-mer frequency, TF over GST control)","1.02 fold enrichment (6-mer frequency, TF over GST control)","1.2 fold enrichment (6-mer frequency, TF over GST control)","1.17 fold enrichment (6-mer frequency, TF over GST control)","1.2 fold enrichment (6-mer frequency, TF over GST control)","1.2 fold enrichment (6-mer frequency, TF over GST control)","1.43 fold enrichment (6-mer frequency, TF over GST control)","1.16 fold enrichment (6-mer frequency, TF over GST control)"
CAATAC,"1.27 fold enrichment (6-mer frequency, TF over GST control)","1.26 fold enrichment (6-mer frequency, TF over GST control)","1.07 fold enrichment (6-mer frequency, TF over GST control)","1.16 fold enrichment (6-mer frequency, TF over GST control)","1.23 fold enrichment (6-mer frequency, TF over GST control)","1.39 fold enrichment (6-mer frequency, TF over GST control)","1.22 fold enrichment (6-mer frequency, TF over GST control)","1.29 fold enrichment (6-mer frequency, TF over GST control)","1.04 fold enrichment (6-mer frequency, TF over GST control)","1.3 fold enrichment (6-mer frequency, TF over GST control)"
AAAATG,"1.16 fold enrichment (6-mer frequency, TF over GST control)","1.23 fold enrichment (6-mer frequency, TF over GST control)","1.15 fold enrichment (6-mer frequency, TF over GST control)","1.32 fold enrichment (6-mer frequency, TF over GST control)","1.26 fold enrichment (6-mer frequency, TF over GST control)","1.27 fold enrichment (6-mer frequency, TF over GST control)","1.31 fold enrichment (6-mer frequency, TF over GST control)","1.32 fold enrichment (6-mer frequency, TF over GST control)","1.1 fold enrichment (6-mer frequency, TF over GST control)","1.2 fold enrichment (6-mer frequency, TF over GST control)"
